Bioassay records: PubChem, several laboratories
A selection: hits, their analogues and other compounds. The true share with any hit is near 9.6%.
HCT116 PTEN-null – suppresses growth of cells with PTEN deletion; HCT116 PTEN-null viability, CellTiter-Glo, 60 h; stronger effect = lower value; actives 1.2% (n = 140,000); viability, % at 10 µM;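 active = viability at or below a set limit, 4 SD under the median of all tested compounds, cut at about 3.7% in these data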;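 note: PTEN knockout HCT116 line with beta catenin targeted HCT116 as companion control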
Insulin prom inh – TRM-6 insulin promoter activity inhibition; actives 0.9% (n = 130,000); TRM-6 cells (human fetal islet line), insulin promoter-eGFP reporter, imaging; reporter expression induced with tamoxifen; AID 1273; inhibition, % at 2 µM;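 active = inhibition above the mean plus 3 SD, with well images judged a real hit on visual review, cut at about 60% in these data, passing the limit was not always enough; inconclusive = inhibition over the cutoff but images rejected on review; inactive = inhibition not above the cutoff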
Insulin prom up – MIN6 insulin promoter up-regulation; MIN6 insulin promoter-GFP reporter, high-content imaging; stronger effect = higher value; AID 1625; z-score at 5 µM; actives 0.3% (n = 190,000);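 active = z-score above 3 at 5 µM with at least 500 cells counted in the well; inconclusive = wells under 500 cells, flagged as cytotoxic or low count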
Autophagy HCS – modulators of autophagy; MEF GFP-LC3 puncta imaging; test concentration mostly 10 µM; calls only at 10 µM (by protocol); actives 0.98% (n = 190,000);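 active = percentage of spot-positive cells more than 3 SD above its plate mean, without a fluorescence outlier flag or 80% toxicity; inconclusive = no clear call, values can overlap the other calls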;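 note: spot-positive cell cutoff set from DMSO-treated cells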
L major viab – reduces viability of Leishmania major promastigotes | resazurin fluorescence viability | inhibition, % at 10 µM | actives 9% (n = 200,000) | AID 1063; in the data active = inhibition above about 50%;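 note: promastigotes grown with compound for 44 hours at 28 °C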
HCT116 bCat-KO – beta-catenin-lacking colon tumor cell growth suppression; HCT116 beta-catenin knockout viability, CellTiter-Glo, 60 h; stronger effect = lower value; viability, % at 10 µM; actives 1.5% (n = 140,000); AID 818;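 active = viability at or under a set limit, the compound median less 4 SD, cut at about 6% in these data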;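 note: 0% = Hyamine 1622 control at 20 µM and 100% = untreated cell control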
* hit, by the source's call; i = inactive; ? = inconclusive; . = no result given; + = active, no number; ! = repeats disagree.

SMILES	HCT116 PTEN-null	Insulin prom inh	Insulin prom up	Autophagy HCS	L major viab	HCT116 bCat-KO
CCC(=O)Nc1nc2ccccc2n1Cc1ccccc1	22.2	12.5	-0.28	i	39.7	23.6
COc1ccc(C2CC(=O)C(C=NCCO)=C(O)C2)cc1OC (stereo unspecified)	101.0	-5.3	-0.32	i	-2.7	97.7
O=C(NCc1ccccn1)c1ccc(COc2ccc(Cl)cc2)o1	6.2	-8.6	0.67	i	-3.6	4.3*
COc1ccc(-c2nc(SC)n(S(=O)(=O)c3ccccc3)n2)cc1	102.0	89.7*	0.25	i	-1.4	95.0
Cc1cccc2sc(NNC(=O)c3cc(-c4cccs4)nc4ccccc34)nc12	6.0	-15.0	-0.62	i	-8.3	2.3*
COc1ccc(N(CC(=O)Nc2cccc(C)c2)S(=O)(=O)c2c(C)n[nH]c2C)cc1	88.8	.	0.16	i	43.8	90.0
OCC1(Cc2ccccc2)CCN(Cc2ccc(C(F)(F)F)cc2)CC1	.	.	-0.79	i	80.8*	.
Nc1c(C(=O)Nc2cccc(Cl)c2Cl)sc2nc(-c3cccnc3)ccc12	1.3*	-100.0	0.47	i	-3.9	1.5*
CC(C)(C)c1nnc(N/N=C/c2ccccc2)n(N)c1=O	98.7	-40.0	-0.1	i	-4.7	86.7
COc1cc(C)c(Br)cc1S(=O)(=O)NCCCN1CCOCC1	.	.	-1.05	i	75.1*	.
O=C(CCn1cnc(-c2ccccc2)c1-c1ccccc1)N/N=C/c1ccccc1O	10.8	0.0	0.06	i	98.5*	12.7
CCOP(=O)(OCC)c1nc(-c2cccc3ccccc23)oc1NCCc1ccc(OC)cc1	83.0	-44.0	-0.05	i	96.9*	85.5
O=c1c2cc(NC(=S)NCCCN3CCC(Cc4ccccc4)CC3)ccc2nc2n1CCCCC2	.	.	-2.48	i	99.5*	.
O=C(CN1C(=O)c2ccccc2C1=O)Nc1cccc(S(=O)(=O)Nc2ccccc2Cl)c1	96.4	49.0	0.38	i	22.4	89.9
CCn1c(SCc2ccc(C#N)cc2)nnc1-c1cccc(Cl)c1	73.0	5.3	-0.71	i	0.8	83.2
Cc1cc(N2CCCCC2)nc(NCc2ccccc2)n1	8.0	-3.3	-0.51	i	75.1*	6.0*
Cc1c(NS(=O)(=O)c2cccs2)cccc1-c1nc2cccnc2s1	.	.	0.67	.	.	.
O=C(Nc1ccc([N+](=O)[O-])cc1)c1cn(-c2ccccc2)nc1-c1cc2ccccc2o1	49.9	-37.0	-0.29	i	55.5*	80.3
Cc1ccc(OC(=O)CCN2C(=O)c3ccccc3C2=O)cc1C	.	.	0.25	i	-1.2	.
Cc1c(N(C)C(=O)c2ccco2)c(=O)n(-c2ccccc2)n1C	107.9	-87.5	0.24	i	-4.0	96.7
Cc1ccc2sc(N(CCCN(C)C)C(=O)c3nc4ccccc4s3)nc2c1C	.	.	0.87	i	37.1	.
Cc1ccc(-n2c(SCC(=O)N3CCCc4ccccc43)nnc2-c2cccnc2)c(C)c1	95.7	-100.0	0.58	i	59.0*	88.6
Cc1cc(Nc2cccc([N+](=O)[O-])c2)c2ccccc2n1	.	.	-0.36	i	44.8	.
N#C/C(=N\Nc1ccc(Cl)cc1)C(N)=S	.	.	-0.52	.	.	.
CCC(=O)Nc1ccc(C(=O)CSc2nnc(-c3ccc(O)cc3)n2CC2CCCO2)cc1 (stereo unspecified)	94.0	9.1	0.52	i	0.2	93.4
SMILES	HCT116 PTEN-null	Insulin prom inh	Insulin prom up	Autophagy HCS	L major viab	HCT116 bCat-KO
COc1ccccc1-c1ccc(NC2CCCC2)nn1	88.8	-418.8	-0.44	i	8.1	92.2
Cc1ccc(C)c(NC(=O)Cn2nc(C(F)(F)F)cc2C2CC2)c1	10.2	-46.0	0.41	i	-2.3	5.3*
O=C(/C=C/c1ccc(S(=O)(=O)N2CCOCC2)cc1)NCc1ccccc1Cl	95.5	51.9	0.55	i	79.6*	92.9
COc1cc(/C=C/C(=O)c2ccccc2O)cc(OC)c1OC	.	20.0	0.37	i	13.3	.
Cc1cc2oc(=O)cc(COC(=O)c3n[nH]c4ccccc34)c2cc1C	63.7	32.4	-0.31	i	0.8	74.3
COc1ccc(C=O)cc1COc1ccccc1F	21.6	-11.5	0.24	i	61.0*	22.8
